# Measurements: the supplement of paper PMC8728848
# This is one part of a sample in which the strongest signals are shown more often than they occur.
# Tests used:
# Test in all cases: glycan array binding signal (z-score within array); higher = stronger binding
# Conditions in all cases: glycan notation: IUPAC condensed, linker removed
# [1] = molecular target: Fuc(a1-2)Gal(b1-3)GalNAc
# Outline: (§1)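 The binding signal is a Z-score computed within each array and averaged over linkers. Arrays of the same protein sequence at different concentrations or buffers were also averaged together. Data originate from 3228 arrays in the Consortium for Functional Glycomics database, kept only where the protein sequence was available.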
# [2] = molecular target: Fuc(a1-2)[Gal(a1-3)]Gal(b1-4)[Fuc(a1-3)]Glc
# Outline: as §1
# [3] = molecular target: Fuc(a1-2)[GalNAc(a1-3)]Gal(b1-4)GlcNAc(b1-2)Man(a1-3)[Fuc(a1-2)[GalNAc(a1-3)]Gal(b1-4)GlcNAc(b1-2)Man(a1-6)]Man(b1-4)GlcNAc(b1-4)[Fuc(a1-6)]GlcNAc
# Outline: as §1
# [4] = molecular target: Fuc(a1-2)[GalNAc(a1-3)]Gal(b1-4)GlcNAc(b1-3)Gal(b1-4)GlcNAc(b1-3)Gal(b1-4)GlcNAc
# Outline: as §1
# [5] = molecular target: Fuc(a1-2)[GalNAc(a1-3)]Gal(b1-4)[Fuc(a1-3)]GlcNAc
# Outline: as §1
# [6] = molecular target: Gal(a1-3)Gal(b1-3)GlcNAc
# Outline: as §1
# [7] = molecular target: Gal(a1-3)Gal(b1-3)GlcNAc(b1-2)Man
# Outline: as §1
# [8] = molecular target: Gal(a1-3)Gal(b1-4)Glc
# Outline: as §1
# [9] = molecular target: Gal(a1-3)Gal(b1-4)GlcNAc(b1-2)Man
# Outline: as §1
# [10] = molecular target: Gal(a1-3)[Gal(a1-4)]Gal(b1-4)GlcNAc
# Outline: as §1
# [11] = molecular target: Gal(b1-3)Gal
# Outline: as §1
# [12] = molecular target: Gal(b1-3)GlcNAc(b1-2)Man
# Outline: as §1
# [13] = molecular target: Gal(b1-3)GlcNAc(b1-2)Man(a1-3)[Gal(b1-3)GlcNAc(b1-2)Man(a1-6)]Man(b1-4)GlcNAc(b1-4)[Fuc(a1-6)]GlcNAc
# Outline: as §1
# [14] = molecular target: Gal(b1-3)GlcNAc(b1-3)Gal(b1-3)GlcNAc
# Outline: as §1
# [15] = molecular target: Gal(b1-3)GlcNAc(b1-3)Gal(b1-4)GlcNAc(b1-6)[Gal(b1-3)GlcNAc(b1-3)]Gal(b1-4)Glc
# Outline: as §1
# [16] = molecular target: Gal(b1-3)[Fuc(a1-4)]GlcNAc(b1-2)Man
# Outline: as §1
# [17] = molecular target: Gal(b1-4)GlcNAc(b1-2)Man(a1-3)[GlcNAc(b1-2)Man(a1-6)]Man(b1-4)GlcNAc(b1-4)GlcNAc
# Outline: as §1
# [18] = molecular target: Gal(b1-4)GlcNAc(b1-2)Man(a1-3)[Man(a1-6)]Man(b1-4)GlcNAc(b1-4)GlcNAc
# Outline: as §1
# [19] = molecular target: Gal(b1-4)GlcNAc(b1-2)Man(a1-6)[GlcNAc(b1-2)Man(a1-3)]Man(b1-4)GlcNAc(b1-4)GlcNAc
# Outline: as §1
# [20] = molecular target: Gal(b1-4)GlcNAc(b1-3)Gal(b1-4)GlcNAc(b1-3)Gal(b1-4)GlcNAc(b1-3)Gal(b1-4)GlcNAc(b1-3)Gal(b1-4)GlcNAc(b1-2)Man(a1-3)[Gal(b1-4)GlcNAc(b1-3)Gal(b1-4)GlcNAc(b1-3)Gal(b1-4)GlcNAc(b1-3)Gal(b1-4)GlcNAc(b1-3)Gal(b1-4)GlcNAc(b1-2)Man(a1-6)]Man(b1-4)GlcNAc(b1-4)[Fuc(a1-6)]GlcNAc
# Outline: as §1
# [21] = molecular target: Gal(b1-4)GlcNAc(b1-3)Gal(b1-4)GlcNAc(b1-3)[Gal(b1-4)GlcNAc(b1-3)Gal(b1-4)GlcNAc(b1-6)]GalNAc
# Outline: as §1
# [22] = molecular target: Gal(b1-4)GlcNAc(b1-3)Gal(b1-4)[Fuc(a1-3)]GlcNAc(b1-3)Gal(b1-4)[Fuc(a1-3)]GlcNAc
# Outline: as §1
# [23] = molecular target: Gal(b1-4)GlcNAc(b1-6)Gal(b1-4)GlcNAc
# Outline: as §1
# [24] = molecular target: Gal(b1-4)GlcNAc(b1-6)GalNAc
# Outline: as §1
# [25] = molecular target: Gal6P(b1-4)GlcNAc
# Outline: as §1
# [26] = molecular target: GalNAc(b1-3)Gal(a1-6)Gal(b1-4)Glc
# Outline: as §1
# [27] = molecular target: GalNAc3S(b1-4)[Fuc(a1-3)]GlcNAc
# Outline: as §1
# [28] = molecular target: GalNAc4S6S(b1-4)GlcNAc
# Outline: as §1
# [29] = molecular target: GlcNAc(b1-2)[GlcNAc(b1-4)]Man(a1-3)[GlcNAc(b1-2)Man(a1-6)]Man(b1-4)GlcNAc(b1-4)GlcNAc
# Outline: as §1
# [30] = molecular target: GlcNAc(b1-3)Gal(b1-4)GlcNAc(b1-3)Gal(b1-4)GlcNAc(b1-3)Gal(b1-4)GlcNAc(b1-2)Man(a1-3)[GlcNAc(b1-3)Gal(b1-4)GlcNAc(b1-3)Gal(b1-4)GlcNAc(b1-3)Gal(b1-4)GlcNAc(b1-2)Man(a1-6)]Man(b1-4)GlcNAc(b1-4)GlcNAc
# Outline: as §1
# [31] = molecular target: GlcNAc(b1-3)GalNAc
# Outline: as §1
# [32] = molecular target: GlcNAc(b1-4)GlcNAc(b1-4)GlcNAc(b1-4)GlcNAc(b1-4)GlcNAc(b1-4)GlcNAc
# Outline: as §1
# [33] = molecular target: GlcNAc(b1-4)[GlcNAc(b1-6)]GalNAc
# Outline: as §1
# [34] = molecular target: Man(a1-3)[Man(a1-6)]Man(b1-4)GlcNAc(b1-4)GlcNAc
# Outline: as §1
# [35] = molecular target: Man(a1-6)Man
# Outline: as §1
# [36] = molecular target: Neu5Ac(a2-3)Gal(b1-3)GlcNAc6S
# Outline: as §1
# [37] = molecular target: Neu5Ac(a2-3)Gal(b1-3)[Fuc(a1-4)]GlcNAc(b1-3)Gal(b1-4)[Fuc(a1-3)]GlcNAc
# Outline: as §1
# [38] = molecular target: Neu5Ac(a2-3)Gal(b1-3)]Neu5Ac(a2-3)Gal(b1-4)]GlcNAc
# Outline: as §1
# [39] = molecular target: Neu5Ac(a2-3)Gal(b1-4)GlcNAc(b1-2)Man
# Outline: as §1
# [40] = molecular target: Neu5Ac(a2-3)Gal(b1-4)GlcNAc(b1-6)GalNAc
# Outline: as §1
# [41] = molecular target: Neu5Ac(a2-3)Gal(b1-4)GlcNAc(b1-6)[Gal(b1-3)]GalNAc
# Outline: as §1
# [42] = molecular target: Neu5Ac(a2-3)Gal(b1-4)GlcNAc6S
# Outline: as §1
# [43] = molecular target: Neu5Ac(a2-3)[Neu5Ac(a2-6)]GalNAc
# Outline: as §1
# [44] = molecular target: Neu5Ac(a2-6)Gal
# Outline: as §1
# [45] = molecular target: Neu5Ac(a2-6)Gal(b1-4)GlcNAc(b1-2)Man(a1-6)Man(b1-4)GlcNAc(b1-4)GlcNAc
# Outline: as §1
# [46] = molecular target: Neu5Ac(b2-6)GalNAc
# Outline: as §1
binder,measurement,setting,value
Si Bti9 1b-V5-his (Solanum lycopersicum) (protein) MQCNRGCDLALASFYVWRGSNLTLISEMFSTSIADIVSYNNRDNIPNQDSVIAGTRINIPFRCDCLNDGEVLGHAFPYRVKSGDTYDLVARNYSDLTTAQWMMKFNSYPENNIPNTVNLSVVVNCSCGNSDVSKDFGLFVTYPVRAEDNLTSVASAANVSEDIIRRYNPAAVSILDIGQGIIYIPGRDRNGNFPPLPTSTDGLSGGAKKGGRADPAFLYKVVINSKLEGKPIPNPLLGLDSTRTGHHHHHH,glycan array binding signal (z-score),[1],-0.261
same,glycan array binding signal (z-score),[2],-0.298
same,glycan array binding signal (z-score),[3],0.032
same,glycan array binding signal (z-score),[4],0.217
same,glycan array binding signal (z-score),[5],-0.245
same,glycan array binding signal (z-score),[6],11.5
same,glycan array binding signal (z-score),[7],6.21
same,glycan array binding signal (z-score),[8],-0.169
same,glycan array binding signal (z-score),[9],-0.206
same,glycan array binding signal (z-score),[10],2.94
same,glycan array binding signal (z-score),[11],-0.313
same,glycan array binding signal (z-score),[12],-0.032
same,glycan array binding signal (z-score),[13],-0.076
same,glycan array binding signal (z-score),[14],0.11
same,glycan array binding signal (z-score),[15],-0.125
same,glycan array binding signal (z-score),[16],1.83
same,glycan array binding signal (z-score),[17],-0.243
same,glycan array binding signal (z-score),[18],-0.294
same,glycan array binding signal (z-score),[19],-0.277
same,glycan array binding signal (z-score),[20],-0.258
same,glycan array binding signal (z-score),[21],0.207
same,glycan array binding signal (z-score),[22],-0.264
same,glycan array binding signal (z-score),[23],-0.272
same,glycan array binding signal (z-score),[24],2.79
same,glycan array binding signal (z-score),[25],-0.317
same,glycan array binding signal (z-score),[26],-0.348
same,glycan array binding signal (z-score),[27],4.72
same,glycan array binding signal (z-score),[28],-0.18
same,glycan array binding signal (z-score),[29],-0.289
same,glycan array binding signal (z-score),[30],3.41
same,glycan array binding signal (z-score),[31],-0.322
same,glycan array binding signal (z-score),[32],-0.156
same,glycan array binding signal (z-score),[33],5.97
same,glycan array binding signal (z-score),[34],-0.362
same,glycan array binding signal (z-score),[35],5.02
same,glycan array binding signal (z-score),[36],0.024
same,glycan array binding signal (z-score),[37],-0.294
same,glycan array binding signal (z-score),[38],-0.311
same,glycan array binding signal (z-score),[39],0.768
same,glycan array binding signal (z-score),[40],-0.254
same,glycan array binding signal (z-score),[41],-0.108
same,glycan array binding signal (z-score),[42],10.6
same,glycan array binding signal (z-score),[43],-0.269
same,glycan array binding signal (z-score),[44],3.19
same,glycan array binding signal (z-score),[45],-0.285
same,glycan array binding signal (z-score),[46],-0.242
